From PubChem BioAssay AID1159580 (chemical genetic matrix, 2015)
Out of some 5,500 compounds screened, about 2,000 (36%) were called active. Inconclusive results (about 18%) are left out. Rule as the data show it: active = normalized growth mostly below about 0.91 (no sharp cut-off); inconclusive = no clear call, values can overlap the other calls; inactive = mostly above about 0.92. This is one part of the list.

Test: chemical genetic growth profiling, strain panel (AID 1159580);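 also: tested at 20 µM; growth read once vehicle control cultures reached saturation at 30 °C; 1 = growth at the plate median or of vehicle wells; lower values mean less growth of the strain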
Conditions: S. cerevisiae deletion strains, growth OD

Measured: normalized growth

CCC(COC(=O)c1cc(OC)c(OC)c(OC)c1)(c1ccccc1)N(C)C (stereo not given)
inactive: locus YAL021C, strain ccr4, hits give low values 0.969 | locus YAL026C, strain drs2, hits give low values 0.994 | locus YAL030W, strain snc1, hits give low values 0.985 | locus YBL061C, strain skt5, hits give low values 0.993 | locus YBR009C, strain hhf1, hits give low values 1.01 | locus YBR023C, strain chs3, hits give low values 0.98 | locus YBR171W, strain sec66, hits give low values 0.961 | locus YBR231C, strain swc5, hits give low values 0.985 | locus YBR279W, strain paf1, hits give low values 0.975 | locus YCL011C, strain gbp2, hits give low values 0.969 | locus YCL016C, strain dcc1, hits give low values 0.99 | locus YCL061C, strain MRC1, hits give low values 0.987 | locus YCL069W, strain vba3, hits give low values 0.988 | locus YCR088W, strain abp1, hits give low values 0.979 | locus YDL005C, strain med2, hits give low values 0.977 | locus YDL040C, strain nat1, hits give low values 0.978 | locus YDR001C, strain nth1, hits give low values 0.974 | locus YDR069C, strain doa4, hits give low values 0.992 | locus YDR137W, strain rgp1, hits give low values 0.925 | locus YDR159W, strain sac3, hits give low values 0.986 | locus YDR195W, strain ref2 0.984 | locus YDR297W, strain sur2, hits give low values 0.971 | locus YDR334W, strain swr1, hits give low values 0.938 | locus YDR335W, strain msn5, hits give low values 0.969 | locus YDR392W, strain spt3, hits give low values 0.753 | locus YEL003W, strain gim4, hits give low values 0.967 | locus YEL037C, strain rad23, hits give low values 0.983 | locus YEL061C, strain CIN8 (second series), hits give low values 0.985 | locus YER015W, strain faa2, hits give low values 0.986 | locus YER016W, strain bim1, hits give low values 0.983 | locus YER111C, strain swi4, hits give low values 0.983 | locus YER155C, strain BEM2 (second series), hits give low values 0.97 | locus YFR010W, strain ubp6, hits give low values 0.984 | locus YGL167C, strain pmr1, hits give low values 0.976 | locus YGL173C, strain kem1, hits give low values 0.985 | locus YGL227W, strain vid30, hits give low values 0.99 | locus YGL240W, strain doc1, hits give low values 0.972 | locus YGL253W, strain hxk2, hits give low values 0.994 | locus YHR013C, strain ard1, hits give low values 0.937 | locus YHR027C, strain rpn1, hits give low values 0.969 | locus YHR030C, strain SLT2, hits give low values 0.976 | locus YHR079C, strain IRE1, hits give low values 0.985 | locus YHR142W, strain chs7, hits give low values 0.952 | locus YJL092W, strain hpr5, hits give low values 0.973 | locus YJL095W, strain BCK1 (second series), hits give low values 0.981 | locus YJL095W, strain BCK1, hits give low values 0.98 | locus YJL115W, strain asf1, hits give low values 0.957 | locus YJL129C, strain trk1, hits give low values 0.938 | locus YJL154C, strain vps35, hits give low values 0.979 | locus YJL164C, strain tpk1, hits give low values 0.966 | locus YJL166W, strain qcr8, hits give low values 0.969 | locus YJL187C, strain SWE1, hits give low values 0.988 | locus YJR066W, strain TOR1, hits give low values 0.924 | locus YKL160W, strain elf1, hits give low values 0.959 | locus YKR026C, strain gcn3, hits give low values 0.983 | locus YKR091W, strain srl3, hits give low values 0.976 | locus YLL001W, strain dnm1, hits give low values 0.985 | locus YLL026W, hits give low values 0.975 | locus YLL041C, strain sdh2, hits give low values 0.964 | locus YLR027C, strain aat2, hits give low values 0.974 | locus YLR113W, strain HOG1, hits give low values 0.995 | locus YLR221C, strain rsa3, hits give low values 0.951 | locus YLR258W, strain gsy2, hits give low values 0.991 | locus YLR262C, strain YPT6 (second series), hits give low values 0.933 | locus YLR320W, strain mms22, hits give low values 0.942 | locus YLR342W, strain FKS1, hits give low values 0.983 | locus YLR357W, strain rsc2, hits give low values 0.966 | locus YLR370C, strain arc18, hits give low values 0.997 | locus YLR384C, strain iki3, hits give low values 0.976 | locus YML120C, strain ndi1, hits give low values 0.957 | locus YMR058W, strain fet3, hits give low values 0.979 | locus YMR125W, strain sto1, hits give low values 0.97 | locus YMR129W, hits give low values 0.978 | locus YMR205C, strain PFK2, hits give low values 1.02 | locus YMR231W, strain pep5, hits give low values 0.999 | locus YNL071W, strain lat1, hits give low values 0.921 | locus YNL183C, strain NPR1, hits give low values 0.939 | locus YNL209W, strain ssb2, hits give low values 0.98 | locus YNL248C, strain rpa49, hits give low values 0.945 | locus YNL322C, strain KRE1 (second series), hits give low values 0.972 | locus YNR049C, strain mso1, hits give low values 0.973 | locus YOR001W, strain rrp6, hits give low values 0.913 | locus YOR070C, strain gyp1, hits give low values 0.978 | locus YOR080W, strain dia2, hits give low values 0.977 | locus YOR083W, strain WHI5, hits give low values 0.952 | locus YOR106W, strain vam3, hits give low values 0.957 | locus YOR231W, strain MKK1, hits give low values 0.988 | locus YOR265W, strain rbl2, hits give low values 0.976 | locus YOR270C, strain vph1, hits give low values 0.955 | locus YOR290C, strain snf2, hits give low values 0.925 | locus YPL051W, strain arl3, hits give low values 0.954 | locus YPL078C, strain atp4, hits give low values 0.946 | locus YPL106C, strain sse1, hits give low values 0.941 | locus YPL240C, strain hsp82, hits give low values 0.961 | locus YPL256C, strain CLN2, hits give low values 0.966
